# Measured values: the supplement of paper PMC8728848
# The entries come from a sample that favours the strongest signals as a whole.
# B1: Clec39 (Caenorhabditis elegans) (protein)
# chain: MTSFYDNSSSSSKPVPLKTSRAQKIQILIFDNWKLILYGAISTLILVLAIMFSTLFFALPAANCDENSEPTKYYTTNAEITTTITTTNQKTTSTASSHLTTISSSATQIYSESSSSSTSQSTFTQSPPEISTTTIAPSDFSCQHGFTLVNNKCWKLVTSNQARPDADKICNGYGGATLFSIKSEQDNRAMIHFVKGQDIDFLWSGLLCSAGEPISCIWDIENGSTANYSNFADGFPNIVYGNCVYFITSGDEAGQWGNEQCGQVMNFVCELPATFQGKDGCKNNYEKSCYLRFDLNLTVPQAQNFCLEKCANLVSIHSANEVRFIMTIYDFIGEILIGALAPAQDFIYWLDGTPANYNNLKFFYNSTCVHMTVAPGMQNVGKWFTRFCTETGKFLCKRSIKNSCT
# Key:
# Test in all cases: glycan array binding signal (z-score within array); higher = stronger binding
# Settings in all cases: glycan notation: IUPAC condensed, linker removed
# [1] = molecular target: GlcNAc(a1-4)Gal(b1-4)GlcNAc(b1-3)Gal(b1-4)[Fuc(a1-3)]GlcNAc(b1-3)Gal(b1-4)[Fuc(a1-3)]GlcNAc
# Procedure, shortened: (§1)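 From the Consortium for Functional Glycomics database, 3228 arrays were curated, keeping only those whose protein sequence was available. Binding is given as a within-array Z-score averaged across arrays sharing a protein sequence and across linkers. Negative Z-scores can be read as non-binding.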
# [2] = molecular target: GlcNAc(b1-2)[GlcNAc(b1-4)]Man(a1-3)[GlcNAc(b1-2)Man(a1-6)]Man(b1-4)GlcNAc(b1-4)GlcNAc
# Procedure, shortened: as §1
# [3] = molecular target: GlcNAc(b1-2)[GlcNAc(b1-4)]Man(a1-3)[GlcNAc(b1-4)][GlcNAc(b1-2)Man(a1-6)]Man(b1-4)GlcNAc(b1-4)GlcNAc
# Procedure, shortened: as §1
# [4] = molecular target: GlcNAc(b1-3)Gal(b1-4)GlcNAc(b1-3)Gal(b1-4)GlcNAc(b1-2)Man(a1-3)[GlcNAc(b1-3)Gal(b1-4)GlcNAc(b1-3)Gal(b1-4)GlcNAc(b1-2)Man(a1-6)]Man(b1-4)GlcNAc(b1-4)GlcNAc
# Procedure, shortened: as §1
# [5] = molecular target: GlcNAc(b1-3)Gal(b1-4)GlcNAc(b1-3)Gal(b1-4)GlcNAc(b1-3)Gal(b1-4)GlcNAc(b1-2)Man(a1-3)[GlcNAc(b1-3)Gal(b1-4)GlcNAc(b1-3)Gal(b1-4)GlcNAc(b1-3)Gal(b1-4)GlcNAc(b1-2)Man(a1-6)]Man(b1-4)GlcNAc(b1-4)GlcNAc
# Procedure, shortened: as §1
# [6] = molecular target: GlcNAc(b1-3)[GlcNAc(b1-4)][GlcNAc(b1-6)]GlcNAc
# Procedure, shortened: as §1
# [7] = molecular target: Kdn(a2-6)Gal(b1-4)GlcNAc
# Procedure, shortened: as §1
# [8] = molecular target: Man(a1-2)Man(a1-3)[Man(a1-2)Man(a1-6)]Man
# Procedure, shortened: as §1
# [9] = molecular target: Man(a1-2)Man(a1-3)[Man(a1-2)Man(a1-6)]Man(a1-6)[Man(a1-2)Man(a1-2)Man(a1-3)]Man
# Procedure, shortened: as §1
# [10] = molecular target: Man(a1-3)[Man(a1-6)]Man
# Procedure, shortened: as §1
# [11] = molecular target: Neu5Ac(a2-3)Gal(b1-3)GlcNAc(b1-2)[Neu5Ac(a2-3)Gal(b1-3)GlcNAc(b1-4)]Man(a1-6)[Neu5Ac(a2-3)Gal(b1-3)GlcNAc(b1-2)Man(a1-3)]Man(b1-4)GlcNAc(b1-4)GlcNAc
# Procedure, shortened: as §1
# [12] = molecular target: Neu5Ac(a2-3)Gal(b1-3)GlcNAc(b1-3)Gal(b1-3)GlcNAc
# Procedure, shortened: as §1
# [13] = molecular target: Neu5Ac(a2-3)Gal(b1-4)GlcNAc(b1-2)Man(a1-3)[GlcNAc(b1-4)][Neu5Ac(a2-3)Gal(b1-4)GlcNAc(b1-2)Man(a1-6)]Man(b1-4)GlcNAc(b1-4)GlcNAc
# Procedure, shortened: as §1
# [14] = molecular target: Neu5Ac(a2-3)Gal(b1-4)GlcNAc(b1-2)Man(a1-3)[Neu5Ac(a2-6)Gal(b1-4)GlcNAc(b1-2)Man(a1-6)]Man(b1-4)GlcNAc(b1-4)GlcNAc
# Procedure, shortened: as §1
# [15] = molecular target: Neu5Ac(a2-3)Gal(b1-4)GlcNAc(b1-3)Gal(b1-4)GlcNAc(b1-3)[Neu5Ac(a2-3)Gal(b1-4)GlcNAc(b1-3)Gal(b1-4)GlcNAc(b1-6)]GalNAc
# Procedure, shortened: as §1
# [16] = molecular target: Neu5Ac(a2-3)Gal(b1-4)[Fuc(a1-3)]GlcNAc(b1-3)GalNAc
# Procedure, shortened: as §1
# [17] = molecular target: Neu5Ac(a2-3)Gal6S(b1-4)[Fuc(a1-3)]GlcNAc
# Procedure, shortened: as §1
# [18] = molecular target: Neu5Ac(a2-6)Gal(b1-4)GlcNAc
# Procedure, shortened: as §1
# [19] = molecular target: Neu5Ac(a2-6)Gal(b1-4)GlcNAc(b1-2)Man(a1-3)[Gal(b1-4)GlcNAc(b1-2)Man(a1-6)]Man(b1-4)GlcNAc(b1-4)GlcNAc
# Procedure, shortened: as §1
# [20] = molecular target: Neu5Ac(a2-6)Gal(b1-4)GlcNAc(b1-2)Man(a1-3)[GlcNAc(b1-2)Man(a1-6)]Man(b1-4)GlcNAc(b1-4)GlcNAc
# Procedure, shortened: as §1
# [21] = molecular target: Neu5Ac(a2-6)Gal(b1-4)GlcNAc(b1-2)Man(a1-3)[Neu5Ac(a2-3)Gal(b1-4)GlcNAc(b1-2)Man(a1-6)]Man(b1-4)GlcNAc(b1-4)GlcNAc
# Procedure, shortened: as §1
# [22] = molecular target: Neu5Ac(a2-6)Gal(b1-4)GlcNAc(b1-6)GalNAc
# Procedure, shortened: as §1
# [23] = molecular target: Neu5Ac(a2-8)Neu5Ac(a2-3)Gal(b1-3)GalNAc(b1-4)[Neu5Ac(a2-8)Neu5Ac(a2-3)]Gal(b1-4)Glc
# Procedure, shortened: as §1
# [24] = molecular target: Neu5Ac(a2-8)Neu5Ac(a2-8)Neu5Ac(a2-3)[Gal(b1-3)GalNAc(b1-4)]Gal(b1-4)Glc
# Procedure, shortened: as §1
# [25] = molecular target: Neu5Ac(b2-6)Gal(b1-4)GlcNAc
# Procedure, shortened: as §1
# [26] = molecular target: Neu5Gc(a2-3)Gal(b1-3)[Fuc(a1-4)]GlcNAc
# Procedure, shortened: as §1
binder,measurement,setting,value
B1,glycan array binding signal (z-score),[1],3.59
same,glycan array binding signal (z-score),[2],0.095
same,glycan array binding signal (z-score),[3],0.673
same,glycan array binding signal (z-score),[4],0.778
same,glycan array binding signal (z-score),[5],-0.221
same,glycan array binding signal (z-score),[6],0.102
same,glycan array binding signal (z-score),[7],0.204
same,glycan array binding signal (z-score),[8],-0.005
same,glycan array binding signal (z-score),[9],0.088
same,glycan array binding signal (z-score),[10],0.047
same,glycan array binding signal (z-score),[11],0.47
same,glycan array binding signal (z-score),[12],-0.142
same,glycan array binding signal (z-score),[13],1.43
same,glycan array binding signal (z-score),[14],2.22
same,glycan array binding signal (z-score),[15],-0.101
same,glycan array binding signal (z-score),[16],4.34
same,glycan array binding signal (z-score),[17],-1.24
same,glycan array binding signal (z-score),[18],-1.22
same,glycan array binding signal (z-score),[19],0.815
same,glycan array binding signal (z-score),[20],0.613
same,glycan array binding signal (z-score),[21],-0.493
same,glycan array binding signal (z-score),[22],-0.055
same,glycan array binding signal (z-score),[23],1.4
same,glycan array binding signal (z-score),[24],0.076
same,glycan array binding signal (z-score),[25],-0.632
same,glycan array binding signal (z-score),[26],1.01
